Experimental findings from the supplement of paper PMC4709259 are described below.

The test system of test [1] is Jurkat. Briefly: mean cell size (FSC-A) relative to DMSO control (fraction of control); higher = larger cells. Conditions: 48 h. The method in brief:
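Jurkat cells at 600 cells/µl were incubated for 1 h and then treated for 48h with the Enzo Screen-Well FDA Approved Drug Library v2.0 at 25µM, with DMSO at 0.9% (v/v) final. Compounds that reduced counts below 20% of controls were retested in 10-fold dilutions down to 25nM. Cell count and mean cell size, taken as forward scatter area, were measured by flow cytometry relative to solvent-only controls. Each plate carried 6-12 controls, and values are means of 3 biological replicates.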

Test [2] deals with Jurkat. Description: cell count relative to DMSO control (fraction of control); higher = more cells (less growth inhibition). Conditions: 48 h.

Counter-ions that a name gives are not always drawn. ± gives the standard deviation.

As to `CC[C@@H](CO)NC(=O)[C@@H]1C=C2c3cccc4[nH]cc(c34)C[C@H]2N(C)C1` [Methylergonovine Maleate] (concentration: 25 µM), the mean cell size in the test on Jurkat [1] stood at 1.01 ± 0.016. In addition, in the test on Jurkat [2], the cell count was found to be 0.865 ± 0.15.
The corresponding values for `Cn1c(CCCC(=O)O)nc2cc(N(CCCl)CCCl)ccc21` [Bendamustine·HCl] (concentration: 25 µM) are 1.26 ± 0.022 and 0.2666 ± 0.00052.
The corresponding values for `NCC1(CC(=O)O)CCCCC1` [Gabapentin] (concentration: 25 µM) are 0.943 ± 0.02 and 0.935 ± 0.036.
In the test with Jurkat [1], `Cc1cccc([C@H](C)c2c[nH]cn2)c1C` [Dexmedetomidine·HCl] (concentration: 25 µM) yielded a mean cell size of 0.942 ± 0.06. This molecule registered a cell count with Jurkat [2] of 0.375 ± 0.13.
`CC[C@@H](C(N)=O)N1CCCC1=O` [Levetiracetam] (concentration: 25 µM) came in with a mean cell size in the test on Jurkat [1] of 0.968 ± 0.018. The same molecule registered a cell count in the test with Jurkat [2] of 0.603 ± 0.1.
The corresponding values for `O=P1(N(CCCl)CCCl)NCCCO1` (stereo not given) [Cyclophosphamide (Free Base)] (concentration: 25 µM) are 1.01 ± 0.051 and 0.623 ± 0.15.
On to `NCCCNCCSP(=O)(O)O` [Amifostine] (concentration: 25 µM), for which the mean cell size in the test on Jurkat [1] turned out to be 0.95 ± 0.036. The molecule further registered a cell count in the test with Jurkat [2] of 0.8 ± 0.12.
`COc1ccc(C(CN(C)C)C2(O)CCCCC2)cc1` (stereo not given) [Venlafaxine·HCl] (concentration: 25 µM): the mean cell size with Jurkat [1] was 0.987 ± 0.021. Also, in the test with Jurkat [2], the cell count is 0.498 ± 0.12.
`CN1C[C@H](C(=O)N[C@]2(C)O[C@@]3(O)[C@@H]4CCCN4C(=O)[C@H](Cc4ccccc4)N3C2=O)C[C@@H]2c3cccc4[nH]cc(c34)C[C@H]21` [Dihydroergotamine Mesylate] (concentration: 25 µM) returned a mean cell size in the test on Jurkat [1] of 1 ± 0.027. This molecule had a cell count with Jurkat [2] of 0.297 ± 0.092.
The corresponding values for `COc1cc([C@@H]2c3cc4c(cc3[C@H](O)[C@H]3COC(=O)[C@H]23)OCO4)cc(OC)c1OC` [Podofilox] (concentration: 25 nM) are 0.863 ± 0.026 and 0.0355 ± 0.018.
